Measurements from PubChem BioAssay AID652054 (National Center for Advancing Translational Sciences (NCATS), 2013).
The campaign covered roughly 360,000 compounds. About 9,100 (2.5%) were called active. Roughly 4% stayed inconclusive and do not appear here. Rule as the data show it: active = max response below about -50%; inconclusive = no clear call, values can overlap the other calls; inactive = above that. The list comes from a sample in which actives are over-represented; it also holds similar structures and randomly drawn compounds.
% is scaled to controls: 0 for no effect and ±100 for the full control effect.

The compounds below were run against D(3) dopamine receptor (Homo sapiens) (UniProt P35462) (assay: qHTS of D3 Dopamine Receptor Antagonist: qHTS). Conditions: D3R cells, DiscoveRx beta-arrestin luminescence, antagonist mode; active compounds read low.
D(3) dopamine receptor (Homo sapiens), sequence (P35462 whole entry, looked up): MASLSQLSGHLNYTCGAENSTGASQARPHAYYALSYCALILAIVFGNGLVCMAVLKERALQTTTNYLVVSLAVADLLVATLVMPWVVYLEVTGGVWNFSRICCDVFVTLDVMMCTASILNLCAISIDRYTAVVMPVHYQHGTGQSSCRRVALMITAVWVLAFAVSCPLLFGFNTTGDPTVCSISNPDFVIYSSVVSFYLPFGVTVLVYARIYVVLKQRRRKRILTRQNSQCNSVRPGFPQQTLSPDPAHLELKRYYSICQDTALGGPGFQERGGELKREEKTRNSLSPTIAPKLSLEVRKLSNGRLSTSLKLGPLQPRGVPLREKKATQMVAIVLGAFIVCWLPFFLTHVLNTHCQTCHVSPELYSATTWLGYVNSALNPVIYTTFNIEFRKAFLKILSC
Procedure, shortened: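 Cells plated overnight at 1500 cells/well, then exposed to library compounds with dopamine controls for 90 minutes at 37 degrees C. DiscoveRx reagent added for 30–60 minutes at room temperature; luminescence read, quantitative HTS format.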
With CCOc1cc(CNn2c(C)nnc2SCC(=O)NC(C)(C)C)ccc1OCC(=O)NC(C)(C)C the max response, negative = inhibition was 4.21% (inactive).
In the case of CNC(=O)C(NC(=O)c1ccccc1)=C(C)C, the max response, negative = inhibition is reported as 0.178% (inactive).
For O=[N+]([O-])/C=C/c1ccc2c(ccn2Cc2ccccc2)c1, the max response, negative = inhibition was -54.4% (active).
CCN(CC)CCN(C(=O)c1ccc2c(c1)CCCC2)c1nc2c(OC)cccc2s1 was tested, and the max response, negative = inhibition was -103% (active).
Cc1cccc(C)c1NC(=O)N1CC=C(n2c(=O)[nH]c3ccccc32)CC1 was tested, and the max response, negative = inhibition was 0% (inactive).
For COc1ccc2c(c1)CCCO[C@]21O[C@H](CCO)C[C@H](O)[C@H]1O, the max response, negative = inhibition was -5.1% (inactive).
In the case of CCN(CC)CCNc1ccc(Cl)cc1[N+](=O)[O-], the max response, negative = inhibition is reported as -86.2% (active).
For COc1ccc(-c2cc(NC(C)=O)c3ncc(-c4cc(OC)c(OC)c(OC)c4)n3c2)cn1, the max response, negative = inhibition was 30.1% (inactive).
In the case of O=C1CCC(=O)N1CCC(=O)N(C(=O)NC1CCCCC1)C1CCCCC1, the max response, negative = inhibition is reported as 14.6% (inactive).
CCCCCn1nnnc1-c1nc2cc3ccccc3cc2[nH]c1=O was tested, and the max response, negative = inhibition was -8.12% (inactive).
O=[N+]([O-])c1c(NCCO)cc(Sc2nc3ccccc3s2)c2nonc12 was tested, and the max response, negative = inhibition was -81.4% (active).
For COc1ccc(COC[C@H](CC(C)C)N2CCN(C(=O)c3cccc(C(F)(F)F)c3)CCC2=O)cc1, the max response, negative = inhibition was 0% (inactive).
In the case of COc1ccc(-c2ccc3[nH]c4c(c3c2)CCN2C[C@H]3[C@H](C)ON(C)[C@H]3C[C@@H]42)cc1, the max response, negative = inhibition is reported as -2.08% (inactive).
In the case of O=C(c1cc2ccccc2o1)N1CCN(S(=O)(=O)c2ccc(Cl)s2)CC1, the max response, negative = inhibition is reported as -0.155% (inactive).
Cc1cc(OCCCN2CCN(Cc3ccccc3)CC2)ccc1[N+](=O)[O-] was tested, and the max response, negative = inhibition was -14.9% (inactive).
For Cc1nc2ccccn2c(=O)c1NC(=O)c1ccc(Br)o1, the max response, negative = inhibition was 0% (inactive).
For O[C@H]1CN(Cc2cccs2)[C@@H](c2ccc(Cl)cc2)C[C@@H]1n1cc(C2CC2)nn1, the max response, negative = inhibition was 8.97% (inactive).
For O=c1[nH]c2ccccc2n1C1CCN(CCOc2ccccc2)CC1, the max response, negative = inhibition was -110% (active).
For COc1ccc(CCNS(=O)(=O)c2cccc([N+](=O)[O-])c2)cc1, the max response, negative = inhibition was -20.3% (inactive).
For COc1ccc(OC)c(NC(=O)CCN2CCC(C)CC2)c1, the max response, negative = inhibition was -50.8% (active).
In the case of CO[C@@H]1CN(C)C(=O)c2cc(NC(=O)Nc3cc(F)ccc3F)ccc2OC[C@H](C)N(C(=O)c2ccccn2)C[C@@H]1C, the max response, negative = inhibition is reported as -21.4% (inactive).
For Cc1cccc(C(=O)OCC(=O)NC(C)C2CC3CCC2C3)c1O (stereo not given), the max response, negative = inhibition was -13.8% (inactive).
With NCCCCC(C(=O)O)N(C(=O)OCc1ccccc1)C(=O)OCc1ccccc1 (stereo not given) the max response, negative = inhibition was -55.1% (active).
NC1=CC(=O)C(=O)c2cccnc21 was tested, and the max response, negative = inhibition was -69.1% (active).
In the case of COc1cccc(CC2(CO)CCCN(Cc3nc(-c4cccs4)oc3C)C2)c1 (stereo not given), the max response, negative = inhibition is reported as -116% (active).
NC(=O)C1(Nc2ccccc2Cl)CCCC1 was tested, and the max response, negative = inhibition was -22% (inactive).
In the case of C[C@H]1Cn2cnc(C(=O)N[C@@H](Cc3c[nH]c4ccccc34)C(=O)OC(C)(C)C)c2C(=O)N1, the max response, negative = inhibition is reported as 5.11% (inactive).
In the case of O=S1(=O)CC(N2CCC(Cc3ccccc3)CC2)CN1Cc1ccccc1 (stereo not given), the max response, negative = inhibition is reported as -2.05% (inactive).
With COc1cc(C=NC2CCCCC2)ccc1O the max response, negative = inhibition was 22% (inactive).
CCCCOCCCNC(=O)C[C@@H]1C[C@@]2(C(=O)OC)CCCCC=C2N(CCC2=CCCCC2)C1=O was tested, and the max response, negative = inhibition was 0% (inactive).
For COc1ccc(C(CNC(=O)c2cccc(NS(=O)(=O)c3ccc(C)c(F)c3)c2)N2CCCC2)cc1 (stereo not given), the max response, negative = inhibition was -55.7% (active).
With COc1ccc(NCCc2ccccn2)cc1 the max response, negative = inhibition was 1.2% (inactive).
With CCOc1ccc(CCN2C(=O)c3cccnc3C2=O)cc1OCC the max response, negative = inhibition was -22% (inactive).
For CCOC(=O)c1c(C)[nH]c(C)c1C(=O)COC(=O)/C=C/c1cccc([N+](=O)[O-])c1, the max response, negative = inhibition was 19.7% (inactive).
With Cc1ccc(N(C(=O)c2ccc(S(=O)(=O)N(C)C)cc2)C2C=CS(=O)(=O)C2)cc1 (stereo not given) the max response, negative = inhibition was -16.5% (inactive).
In the case of CCOc1ccccc1NC(=O)CCN1CCN(S(=O)(=O)c2ccc(OC)cc2)CC1, the max response, negative = inhibition is reported as 38.4% (inactive).
Cc1cccc(NC(=O)c2cc(S(=O)(=O)N3CCC4(CC3)OCCO4)ccc2F)c1 was tested, and the max response, negative = inhibition was -11.3% (inactive).
In the case of CCCCN(CC)CCNC(=O)c1[nH]c(C)c(C(C)=O)c1C, the max response, negative = inhibition is reported as -58.3% (active).
With COc1ccc(C(C)(C)C)cc1NC(=O)CCN1C(=O)C2CCCCC2C1=O (stereo not given) the max response, negative = inhibition was 4.26% (inactive).
In the case of CNc1cc(-c2c(OC)cccc2OC)ncn1, the max response, negative = inhibition is reported as -17.3% (inactive).
For CN1CCN(CCCNC(=O)c2cc3c(=O)oc4ccccc4c3s2)CC1, the max response, negative = inhibition was 0% (inactive).
O=C1CC2(CCCC2)Oc2ccc(Cl)cc21 was tested, and the max response, negative = inhibition was 0% (inactive).
For O=[N+]([O-])c1ccc(CN2CC(N3CCC(c4ccccc4)CC3)CS2(=O)=O)cc1 (stereo not given), the max response, negative = inhibition was -23.6% (inactive).
With COC(=O)[C@]12CCCCC=C1N(Cc1ccc3c(c1)OCO3)C(=O)[C@H](CC(=O)NCc1cccs1)C2 the max response, negative = inhibition was 3.72% (inactive).
For COc1ccc(-c2nc(CS(=O)(=O)CC(=O)NCc3cccc(Br)c3)c(C)o2)cc1, the max response, negative = inhibition was 8.07% (inactive).
For CCOC(=O)CCC(=O)OCC(=O)NC(C)C1CC2CCC1C2 (stereo not given), the max response, negative = inhibition was -55.1% (active).
In the case of C[C@@H]1CN([C@@H](C)CO)C(=O)c2cc(Br)cnc2O[C@@H]1CN(C)C(=O)C1CCCCC1, the max response, negative = inhibition is reported as 22.5% (inactive).
CCCCCc1c(Cc2ccccc2)ncn1CCc1ccccc1OC was tested, and the max response, negative = inhibition was -13.9% (inactive).
For CCNC(=O)C1(C)CCCN(C(=O)c2c(C)noc2C)C1 (stereo not given), the max response, negative = inhibition was 0% (inactive).
For CC1(C(=O)NS(=O)(=O)c2cccc(OC(F)F)c2)CCN1C(=O)C1CC1 (stereo not given), the max response, negative = inhibition was -9.73% (inactive).
In the case of CC(=O)Nc1cc(-c2ccc(N3CCN(C)CC3)cc2)cn2c(-c3ccc(F)cc3)cnc12, the max response, negative = inhibition is reported as -13.9% (inactive).
With CC1(C(=O)NS(=O)(=O)c2cccc(F)c2)CCN1C(=O)Cc1ccc(Cl)cc1Cl (stereo not given) the max response, negative = inhibition was -11% (inactive).
With CC1(C)OC(=O)C2=C(CC(c3ccccc3)OC2CCc2ccccc2)O1 (stereo not given) the max response, negative = inhibition was -29.7% (inactive).
In the case of CCOC(=O)C1CCN(C(=O)/C=C/c2cc(OC)c(OC)c(OC)c2)CC1, the max response, negative = inhibition is reported as 0.0271% (inactive).
CCCc1ccc(S(=O)(=O)N2CCN(C(=O)c3cc(C)on3)CC2)cc1 was tested, and the max response, negative = inhibition was 15.8% (inactive).
NC(=O)CSc1nnc(-c2cccc(S(=O)(=O)N3CCOCC3)c2)o1 was tested, and the max response, negative = inhibition was -19.7% (inactive).
For COc1ccc(S(=O)(=O)Nc2ccc3cn[nH]c3c2)cc1[N+](=O)[O-], the max response, negative = inhibition was -18.8% (inactive).
In the case of C=CCN(CC=C)CCOc1ccccc1[N+](=O)[O-], the max response, negative = inhibition is reported as -52.4% (active).
O=C(CSC(=S)N1CCOCC1)c1ccccc1 was tested, and the max response, negative = inhibition was -4.48% (inactive).
With C[C@@H]1CN([C@@H](C)CO)C(=O)c2cc(Br)cnc2O[C@H]1CN(C)Cc1ccc(-c2ccccc2)cc1 the max response, negative = inhibition was 24.5% (inactive).
For CC(C)(C)c1ccc(C(=O)NNC(=O)Cc2ccccc2)cc1, the max response, negative = inhibition was -17.8% (inactive).
With COC(=O)CCNC(=O)c1ccc2[nH]c(C)c(C)c2c1 the max response, negative = inhibition was -22.3% (inactive).
For Cc1c(-c2ccccc2)n[nH]c1C(=O)N=Nc1c(O)[nH]c2ccccc12, the max response, negative = inhibition was 32.7% (inactive).
For Cc1ccc(F)c(S(=O)(=O)NC(=O)C2(C)CCN2C(=O)c2ccco2)c1 (stereo not given), the max response, negative = inhibition was 0% (inactive).
For N#CC1=C(N)C(C#N)(C#N)[C@H](c2ccsc2)[C@H]2COCC=C12, the max response, negative = inhibition was -56% (active).
With CCOc1ccc(CN2CCN(Cc3ccc4cc(F)ccc4n3)CC2CCO)cc1 (stereo not given) the max response, negative = inhibition was -27.2% (inactive).
O=S1(=O)CC(N2CCN(CCO)CC2)CN1Cc1cn(Cc2cccc(Cl)c2)nn1 (stereo not given) was tested, and the max response, negative = inhibition was -8.85% (inactive).
With CC(C)c1cc(C(=O)N(C)C2CCCN(Cc3ccccc3F)C2)n(C)n1 (stereo not given) the max response, negative = inhibition was -9.14% (inactive).
With C[C@H](NC(=O)[C@@H]1CCCN1C(=O)[C@@H]1CCCN1C(=O)c1ccccc1)c1ccccc1 the max response, negative = inhibition was -14.2% (inactive).
With CN1CCN(C2Cc3ccc(Cl)cc3Sc3ccc(F)cc32)CC1 (stereo not given) the max response, negative = inhibition was -88% (active).
In the case of O=C(/C=C/[C@H]1O[C@@H](n2cnc3c(NC(=O)c4ccccc4)ncnc32)[C@H](O)[C@@H]1O)NCc1ccccc1, the max response, negative = inhibition is reported as 0% (inactive).
In the case of OCCC1CN(Cc2cnc(-c3ccccc3)s2)CCN1CCc1ccccc1 (stereo not given), the max response, negative = inhibition is reported as -27.8% (inactive).
For Cc1ccc(/C=N\n2c(-c3ccccc3)n[nH]c2=S)s1, the max response, negative = inhibition was -72.1% (active).
In the case of Cn1c(C(=O)NCCCN2CCCCC2)cc2sccc21, the max response, negative = inhibition is reported as -17.4% (inactive).
With CCCCc1c(-c2ccc(Cl)cc2)ncn1CCc1ccccc1OC the max response, negative = inhibition was 71.4% (inactive).
In the case of O=C(Nc1ccccc1)N1CCN(Cc2ccccc2)CC1, the max response, negative = inhibition is reported as -70.6% (active).
CC1CCc2[nH]c3ccc(C(=O)N(C)CC(=O)Nc4cccc(F)c4)cc3c2C1 (stereo not given) was tested, and the max response, negative = inhibition was 3.28% (inactive).
Cc1cc(OCCN2CCCC2)ccc1C(C)C was tested, and the max response, negative = inhibition was 0% (inactive).
In the case of CCOC(=O)c1cnc(-n2nc(C)cc2C)nc1NNc1cc(C)nc(-c2ccccc2)n1, the max response, negative = inhibition is reported as -53.4% (active).
In the case of CC(=O)OC[C@@H]1CN(Cc2ccccc2)C[C@H](n2cnc3c(NCc4ccco4)ncnc32)O1, the max response, negative = inhibition is reported as 14.6% (inactive).
In the case of Nc1ncnc2c1ncn2[C@@H]1O[C@H](C(=O)NS(=O)(=O)c2c(Cl)nc3sccn23)[C@@H](O)[C@H]1O, the max response, negative = inhibition is reported as 24.3% (inactive).
COc1ccc(CN2C(=O)C(CC(=O)NCCN3CCOCC3)CC(C(=O)N(C(C)C)C(C)C)=C2C)cc1 (stereo not given) was tested, and the max response, negative = inhibition was 10.3% (inactive).
With CCOC(=O)[C@H]1Nc2ccc(Cl)cc2[C@@H]2[C@H]1C1CC(c3ccccc31)N2C(=O)OCc1ccccc1 (stereo not given in full) the max response, negative = inhibition was -1.57% (inactive).
For CCC(C)(C)n1nnnc1C(c1cccs1)N1CCN(c2nc3ccccc3s2)CC1 (stereo not given), the max response, negative = inhibition was -16.1% (inactive).
In the case of Cc1cccc(C)c1NC(=O)CCCSc1nnc(-c2ccco2)n1-c1ccccc1, the max response, negative = inhibition is reported as -8.78% (inactive).
